Results on eight molecules are retold here after PubChem BioAssay (EPA / NIEHS).

The structures appear in SMILES notation. Calls of active or inactive are those of the source. Rule for the calls: active = hit-call score of the fitted dose curve at least 0.9, where 1 is the maximum; inactive = score below 0.9.

Read-out in one assay: Monocyte Chemoattractant Protein-1 (MCP1), CCL2 (gene 6347)
Briefly: BSK_4H_MCP1: BioMAP Diversity Plus: 4H Assay for Monocyte Chemoattractant Protein-1 (MCP1) Biomarker Activity (AID 2283018). The following applies: primary human endothelial cells (HUVEC); actives raise or lower the signal. A digest of the protocol:
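Human umbilical vein endothelial cells (4H system) dosed with chemical; MCP-1 measured by ELISA 24 h after dosing. Bidirectional curve fitting against DMSO negative control as baseline; parallel SRB total-protein staining tracks overt cytotoxicity.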
With `Cc1cc(C)cc(C)c1`, the outcome was inactive.

`Cc1ccccc1OP(=O)(Oc1ccccc1)Oc1ccccc1`: the concentration at half-maximal activity (AC50) (usually the concentration at which the activity in the assay is half-maximal) was 20 µM (active).

`Cc1ccc(OP(=O)(Oc2ccc(C)cc2C)Oc2ccc(C)cc2C)c(C)c1`: the AC50 is 4.53 µM (active).

Regarding `O=c1oc2ccccc2c(O)c1C(CC(O)c1ccc(-c2ccc(Br)cc2)cc1)c1ccccc1` (centres undefined), the concentration at half-maximal activity (AC50) was 1.47 µM (active).

Consider `O=S(=O)(c1ccc(Cl)cc1)c1cc(Cl)c(Cl)cc1Cl`, for which the result was inactive.

As for `OC(Cc1ccccc1Cl)(Cn1[nH]cnc1=S)C1(Cl)CC1` (centres undefined), the AC50 is 21.4 µM (active).

As to `Cc1ccc2nc3sc(=O)sc3nc2c1`, the AC50 was 5 µM (active).

For `C=CC(Cl)CCl` (centres undefined), the result was inactive.

Read-out in another assay: Human Leukocyte Antigen - DR isotype (HLADR), HLA-DRA (gene 3122)
As to the kind of experiment: BSK_3C_HLADR: BioMAP Diversity Plus: 3C Assay for Human Leukocyte Antigen - DR isotype (HLADR) Biomarker Activity (AID 2283019). The following applies: primary human endothelial cells (HUVEC); actives raise or lower the signal. A digest of the protocol: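 HUVEC, 3C stimulation, 24 h post-dose; HLA-DR by ELISA; bidirectional curve fit vs DMSO baseline; gain or loss of signal scored.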
Turning to `Cc1ccccc1OP(=O)(Oc1ccccc1)Oc1ccccc1`, the concentration at half-maximal activity (AC50) is 30.4 µM (active).

With `O=c1oc2ccccc2c(O)c1C(CC(O)c1ccc(-c2ccc(Br)cc2)cc1)c1ccccc1` (centres undefined), the half-maximal activity concentration (AC50) is 8.28 µM (active).

As to `O=S(=O)(c1ccc(Cl)cc1)c1cc(Cl)c(Cl)cc1Cl`, the AC50 is 5.27 µM (active).

For the molecule `OC(Cc1ccccc1Cl)(Cn1[nH]cnc1=S)C1(Cl)CC1` (centres undefined), the concentration at half-maximal activity (AC50) was 30.1 µM (active).

`Cc1ccc2nc3sc(=O)sc3nc2c1`: the AC50 is 5.97 µM (active).

Read-out in another assay: Interleukin-8 (IL8), CXCL8 (gene 3576)
Briefly: BSK_3C_IL8: BioMAP Diversity Plus: 3C Assay for Interleukin-8 (IL8) Biomarker Activity (AID 2283020). The following applies: primary human endothelial cells (HUVEC); actives raise or lower the signal. The method in brief: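 Primary human umbilical vein endothelial cells (3C system) were exposed to test chemical for 24 h, then IL-8 was quantified by ELISA. Responses were fitted bidirectionally against DMSO vehicle as baseline.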
On to `Cc1cc(C)cc(C)c1`, for which the result was inactive.

Take `Cc1ccccc1OP(=O)(Oc1ccccc1)Oc1ccccc1`: the AC50 was 20 µM (active).

`Cc1ccc(OP(=O)(Oc2ccc(C)cc2C)Oc2ccc(C)cc2C)c(C)c1`: the result was inactive.

Turning to `O=c1oc2ccccc2c(O)c1C(CC(O)c1ccc(-c2ccc(Br)cc2)cc1)c1ccccc1` (centres undefined), the result was inactive.

Regarding `O=S(=O)(c1ccc(Cl)cc1)c1cc(Cl)c(Cl)cc1Cl`, the half-maximal activity concentration (AC50) is 3.97 µM (active).

`OC(Cc1ccccc1Cl)(Cn1[nH]cnc1=S)C1(Cl)CC1` (centres undefined): the result was inactive.

Take `Cc1ccc2nc3sc(=O)sc3nc2c1`: the AC50 is 5 µM (active).

As for `C=CC(Cl)CCl` (centres undefined), the result was inactive.

Read-out in a further assay: Monokine induced gamma interferon (MIG), CXCL9 (gene 4283)
As to the kind of experiment: BSK_3C_MIG: BioMAP Diversity Plus: 3C Assay for Monokine induced gamma interferon (MIG) Biomarker Activity (AID 2283021).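 For AC50: MIG protein level measured by immunoassay in the treated endothelial cultures.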 The following applies: primary human endothelial cells (HUVEC); actives raise or lower the signal. A digest of the protocol:
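Primary human umbilical vein endothelial cells in the 3C system were exposed to chemical for 24 h, after which MIG was quantified by ELISA. Activity was fitted bidirectionally against DMSO as negative control and baseline.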
For `Cc1cc(C)cc(C)c1`, the outcome was inactive.

Consider `Cc1ccccc1OP(=O)(Oc1ccccc1)Oc1ccccc1`, for which the outcome was inactive.

With `Cc1ccc(OP(=O)(Oc2ccc(C)cc2C)Oc2ccc(C)cc2C)c(C)c1`, the result was inactive.

Turning to `O=c1oc2ccccc2c(O)c1C(CC(O)c1ccc(-c2ccc(Br)cc2)cc1)c1ccccc1` (centres undefined), the AC50 is 31.2 µM (active).

For the molecule `O=S(=O)(c1ccc(Cl)cc1)c1cc(Cl)c(Cl)cc1Cl`, the outcome was inactive.

On to `OC(Cc1ccccc1Cl)(Cn1[nH]cnc1=S)C1(Cl)CC1` (centres undefined), for which the outcome was inactive.

Regarding `Cc1ccc2nc3sc(=O)sc3nc2c1`, the AC50 is 8.57 µM (active).

In the case of `C=CC(Cl)CCl` (centres undefined), the outcome was inactive.
